Shown is part of a subset that was picked to be rich in hits.
CHX counter: counter-screen hit for Shiga toxin inhibitors, cycloheximide; max response, %; AID 2314; cell reporter, cycloheximide protein synthesis inhibition counterscreen; hit rate 12% among 300,000; in the data active = max response mostly above about 13%, no sharp cut-off; inactive = mostly below about 14%; note: read at 38.3 µM for the half of the compounds with a filed dose; 0% is about no effect
SARS PLP yeast: blocks SARS-CoV papain-like protease in a yeast assay; S. cerevisiae expressing SARS-CoV PLpro, growth rescue; Potency, µM (series often up to 32.9 µM), without a hit: at the top dose activity, positive = growth rescue, most hits filed as activators; hit rate 0.19% among 330,000; AID 485353; calls by dose curve; note: potency is the fitted concentration of half-maximal effect; 0% is about no effect; nearly all actives have a fitted effect of over 55% in size
AmpC no deterg: blocks E. coli AmpC beta-lactamase in detergent-free assay | P00811 | AmpC nitrocefin hydrolysis, absorbance 480 nm, 0.0001% Triton | Potency, µM (highest dose often 57.1 µM), inactives show at the top dose activity change, negative = inhibition, most hits filed as inhibitors | hit rate 0.52% among 330,000;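 note: potency is the fitted concentration of half-maximal effect; plate controls were no compound for no effect and no enzyme for full effect; nearly all actives have a fitted effect of over 20% in size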
Target sequence (P00811 whole entry, looked up): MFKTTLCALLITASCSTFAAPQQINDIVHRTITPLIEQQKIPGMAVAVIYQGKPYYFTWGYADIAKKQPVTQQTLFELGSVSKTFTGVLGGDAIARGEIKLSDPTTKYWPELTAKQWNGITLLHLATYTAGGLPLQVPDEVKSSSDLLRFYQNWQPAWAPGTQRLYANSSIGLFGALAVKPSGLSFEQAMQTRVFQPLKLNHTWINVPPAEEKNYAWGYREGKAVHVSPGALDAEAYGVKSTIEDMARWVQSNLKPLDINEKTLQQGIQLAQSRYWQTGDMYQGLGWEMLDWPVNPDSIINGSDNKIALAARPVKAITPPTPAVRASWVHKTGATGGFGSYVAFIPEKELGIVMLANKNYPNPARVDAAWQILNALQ
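20 mM phosphate pH 7.0 + 0.01% (detergent screen) or 0.0001% Triton X-100; 5.3 nM AmpC reagent; cpd preinc 15 min RT; nitrocefin (800 uM stock) to start; A480 q20 s × 4 min; Activity was normalised to no-enzyme and no-compound control wells.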
Shiga inhibitor: blocks Shiga toxin action in Vero cells; inhibition, % at 38.7 µM; AID 2315; Vero cells, Shiga toxin protein synthesis inhibition reporter; hit rate 9.2% among 290,000; in the data active = inhibition mostly above about 28%, no sharp cut-off; inactive = mostly below about 43%; note: 0% is about no effect
AMA1-RON2 inh: inhibitors of Plasmodium falciparum AMA1-RON2 interaction; AID 720542; Potency, µM (series often up to 58.2 µM), for the others: at the top dose activity change, negative = inhibition, most hits filed as inhibitors; hit rate 0.2% among 360,000; AlphaScreen AMA1-biotinylated RON2 peptide binding;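 note: potency is the fitted concentration of half-maximal effect; 0% = vehicle wells and -100% = peptide control; nearly all actives have a fitted effect of over 45% in size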
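AMA1 (3D7) with his tag at 25 nM final met compounds first, then biotinylated RON2 peptide at 25 nM; detection used donor plus acceptor beads, 10 µg/mL apiece, read by AlphaScreen after 30 min at room temperature.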
AmpC inh detg: inhibitors of E. coli AmpC beta-lactamase with detergent. P00811. AmpC hydrolysis of nitrocefin, absorbance 480 nm, 0.01% Triton. Potency, µM (series often up to 114 µM), inactives show at the highest dose activity change, negative = inhibition, most hits filed as inhibitors. hit rate 0.041% among 370,000. AID 485294;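 note: potency is the fitted concentration of half-maximal effect; 0% = no-compound wells and -100% = no-enzyme wells; nearly all actives have a fitted effect of over 25% in size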
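20 mM phosphate pH 7.0 + 0.01% (detergent screen) or 0.0001% Triton X-100; 5.3 nM AmpC reagent; cpd preinc 15 min RT; nitrocefin (800 uM stock) to start; A480 q20 s × 4 min; Activity was normalised to no-enzyme and no-compound control wells.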
Numbers without * were called inactive; ? = inconclusive; · = not tested or not shown; [ ] = another dose, or the depositor's remark. Unless noted, calls come from the whole dose curve; as a rule, active = well fitted curve in the direction sought with a large enough effect; inconclusive = small, poorly fitted or top-dose-only effect, or another doubt; inactive = no such curve, though single readings can be large; an effect the other way counts as inactive or inconclusive.

SMILES | CHX counter | SARS PLP yeast | AmpC no deterg | Shiga inhibitor | AMA1-RON2 inh | AmpC inh detg
N#Cc1c(-c2ccccc2)[nH]c(=O)[nH]c1=O | 7 | -4% | -20% | 21 | -18% | 4%
Cc1ccsc1C(=O)OCc1nc2ccccc2c(=O)[nH]1 | 58* | -16% | -31% | 61* | 28% | 0%
CCC(=O)N1CCc2cc(Br)cc(S(=O)(=O)CCC(=O)NCCc3ccc(C)cc3)c21 | · | · | · | · | · | 3%
COc1cc(OC)cc(-c2nc(-c3ccc(Br)cc3)no2)c1 | 7 | 6% | -19% | 7 | 16% | 4%
O=C(CCCOc1ccc(Cl)cc1Cl)NCCc1ccccn1 | 31* | 1% | 61% | 39* | 8% | 5%
Cc1csc(NC(=O)c2cc3c(s2)CCCCC3)n1 | 15* | -26% | -39% | 2 | -9% | ?
COC(=O)c1ccc(COc2ccc3c(c2)CCC3)o1 | 54* | -1% | -18% | 117* | -19% | -9%
Cc1ccc(C(=O)NCCNC(=O)c2ccco2)cc1C | -3 | -1% | -2% | -4 | -2% | -9%
Brc1ccc(-c2csc(/N=C/N3CCCC3)n2)cc1 | 68* | -10% | 80% | 67* | ? | 12%
COc1cccc2cc(C(=O)N3CCN(c4cc(C)ccc4C)CC3)c(=O)oc12 | · | · | · | · | · | -1%
O=C(Nc1ccc(N2CCN(C(=O)c3ccccc3)CC2)c(Cl)c1)c1ccco1 | -3 | -8% | -24% | -9 | -12% | -2%
Cc1cc(/C=C(\C#N)C(=O)NC2CCCCCC2)c(C)n1C | 7 | 18% | -29% | 51 | -12% | ?
Cc1ccccc1NC(=S)N1CCN(C(=O)c2ccco2)CC1 | 0 | 1% | -7%[2.29 µM] | -10 | -18% | ?
Cc1csc(NC(=O)c2cc(C)oc2C)n1 | 28* | -6% | -21% | 74* | -15% | -15%
COc1ccc(OC)c(C(=O)COC(=O)c2c(OC)cccc2OC)c1 | -1 | 3% | -12% | -17 | -12% | -16%
O=C(O)CC1=C(Nc2ccccc2)C(=O)N(c2ccccc2)C1c1ccc(F)cc1 (stereo not given) | 52* | -16% | -39% | 99* | -5% | -1%
COc1ccc(NC(=O)CNC(=O)C2CCCCC2)cc1 | 22* | -3% | -8% | 20 | -9% | ?
O=C1C(Cl)=C(NCCN2CCOCC2)C(=O)c2ccccc21 | 32* | 0% | -2% | 63* | -14% | -3%
Cc1ccc(C)c(OCC(=O)Nc2cccc(C(=O)O)c2)c1C | 41* | -6% | -14% | 46 | -19% | -3%
c1ccc2c(c1)OCCc1c-2[nH]c2ccccc12 | 14* | -6% | -39% | 21 | ? | -10%
C/C(=N\Nc1nccnc1Cl)c1ccc(O)cc1 | 26* | -6% | -19% | 29* | 45% | ?
O=C(CSc1nnc(-c2cc3ccccc3cc2O)n1Cc1ccco1)c1ccc(F)cc1 | -5 | 0% | -33% | -9 | 39% | 1%
O=C(CNC(=O)c1ccccc1)N=Nc1c(O)[nH]c2ccc(Br)cc12 | -5 | -7% | -17% | -6 | 0% | 4%
O=C(Nc1cccc(-c2cnc3ccccc3n2)c1)c1cccc(NC(=O)c2ccco2)c1 | 43* | 4% | -15% | 46* | -22% | -3%
COc1cc(/C=N/NC(=O)CC(=O)NC2CCCCC2)ccc1O | -2 | 1% | -14% | -6 | 23% | -7%
SMILES | CHX counter | SARS PLP yeast | AmpC no deterg | Shiga inhibitor | AMA1-RON2 inh | AmpC inh detg
CC(C)(C)c1ccc(-c2noc(C(=O)NN)n2)cc1 | 2 | 0% | -56% | 20 | 81% | -3%
O=C(O)c1cccc(NC(=O)c2cc3cc(Br)cc(Br)c3oc2=O)c1 | · | · | · | · | · | -8%
COc1ccc(NC(=O)c2[nH]ncc2[N+](=O)[O-])cc1 | 26* | -3% | -21% | 64 | 127% | 5%
Cc1cc(-c2csc(NCc3ccccc3)n2)c(C)n1C | -3 | -1% | -18% | 17 | -9% | 2%
COc1ccc(C(=O)Nc2cccc(-c3ccc(N4CCOCC4)nn3)c2)cc1 | · | 1% | 2% | · | 0% | -12%
COC(=O)c1c(Cl)c2n3ccccc3c(C)c(-c3ccccc3)c-2c1C(=O)OC | -3 | 11% | 67% | -4 | ? | 1%
CCOC(=O)NCCOc1ccc(Oc2ccccc2)cc1 | 21* | · | · | 30* | · | ·
COc1ccc(C2=NN(c3nc(-c4ccccc4)c(CC(=O)O)s3)C(c3ccco3)C2)cc1 (stereo not given) | 18* | -7% | 14µM* | 48* | -4% | -14%
CCCNC(=O)c1ccc(COc2ccc(C(C)(C)C)cc2)o1 | 40* | -6% | 88% | 94* | -2% | -15%
O=C(CN1C(=O)S/C(=C\c2ccccc2)C1=O)NCCCn1ccnc1 | -11 | 2% | 24% | -5 | 15% | -6%
Cc1c(C(=O)Nc2nc3ccccc3[nH]2)cccc1[N+](=O)[O-] | 15* | -10% | -34% | 28 | 76% | 2%
Cc1nc(NC(=O)C2CCCCC2C(=O)O)sc1C (stereo not given) | -3 | 1% | -11% | 1 | 21% | -9%
CCS(=O)(=O)N(CC(=O)Nc1cccc2ccccc12)c1ccc(OC)cc1 | · | -4% | -19% | · | -13% | -9%
O=C(N[C@H]1CC1c1ccccc1)c1ccc([N+](=O)[O-])cc1 (stereo not given in full) | 46* | -4% | -22% | 112* | -7% | 2%
CCOC(=O)N1CCN(C(=O)Cc2ccc(C)cc2)CC1 | -1 | -3% | -9% | -1 | -10% | ?
CN(C)CCCN1c2ccc(O)cc2Sc2ccc(Cl)cc21 | · | · | · | · | 20µM* | ·
Cc1ccc2cc(C3C(C#N)=C(N)Oc4c3ccc3cccnc43)c(=O)[nH]c2c1 (stereo not given) | 8 | 27% | -25% | -3 | -1% | -3%
O=C(O)c1ccc(-n2cccc2/C=C2/SC(=O)N(CC(=O)N3CCCC3)C2=O)cc1 | -3 | 2% | -16% | 10 | -13% | -14%
COc1ccccc1-c1nc(-c2ccncc2)no1 | 32* | 0% | -8% | 79* | -4% | 1%
COc1cccc2cc(-c3nnc(Nc4c(F)cccc4F)s3)c(=O)oc12 | · | · | · | · | · | 0%
COc1ccc(CC(=O)O/N=C(\N)c2ccccn2)cc1OC | 35* | 11% | -2% | 55* | 93% | 1%
CSc1ccccc1OCc1cc(C(=O)NCC(C)(C)N2CCOCC2)no1 | 8 | 1% | 139% | 55 | 10% | 0%
Cc1ccc(NCc2ccco2)cc1C | 27* | 0% | -14% | 70* | ? | -6%
Cc1[nH]c2ccccc2c1N=Nc1ccc(F)cc1 | 19* | -28% | -45% | 45 | ? | 10%
CCOC(=O)Nc1cccc(C(=O)O)c1 | 14* | -19% | -5% | 31* | 13% | 2%
S=C(Nc1ccccc1)Nc1cccc(Br)c1 | 7 | -1% | -40% | 2 | 8% | -11%

From PubChem BioAssay
